Test results reported in PubChem BioAssay (EPA / NIEHS).
Active and inactive are the calls of the source. How the source made its calls: active means hit-call score of the fitted dose curve at least 0.9, where 1 is the maximum; inactive means score below 0.9.

Experiments:
[1] = ATG_GLI_CIS: Attagene CIS-FACTORIAL HepG2 Assay for human Zinc Finger Protein GLI1 (AID 2282945); settings: HepG2, Attagene cis-factorial reporter mRNA, GLI element; actives raise or lower the signal
Method in brief: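 Bidirectional curve fits relative to DMSO, using reporter mRNA levels from RT-PCR plus capillary electrophoresis. Cells were HepG2 transiently carrying cis-regulated reporter constructs, harvested 24 h after dosing.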

[2] = ATG_GRE_CIS: Attagene CIS-FACTORIAL HepG2 Assay for human Glucocorticoid Response Elements (GRE) (AID 2282947); settings: HepG2 GRE cis-reporter, Attagene multiplex mRNA; actives raise or lower the signal
Method in brief: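 Transient MRTU transfection of human HepG2 liver cells; cis-regulated reporters report endogenous factors. 24 h dosing → RNA isolation → RT-PCR → 6-FAM primer extension → HpaI cut → CE fragment analysis. Bidirectional fit, DMSO negative control.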

[3] = ATG_ISRE_CIS: Attagene CIS-FACTORIAL HepG2 Assay for human Interferon Regulatory Factor 1 (IRF1) binding to an Interferon-Stimulated Response Element (ISRE) (AID 2282948); settings: HepG2 ISRE cis-reporter (Attagene), mRNA transcription readout; actives raise or lower the signal
Method in brief: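 Transfected HepG2 (multiple reporter transcription units, cis elements) dosed 24 h. RNA → oligo(dT) RT → PCR → 6-FAM primer extension → HpaI → CE. DMSO = negative control/baseline.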

[4] = ATG_M_32_CIS: Attagene CIS-FACTORIAL HepG2 Assay for M32 Transcription Factor (Internal Marker) (AID 2282949); settings: HepG2 Attagene cis-factorial M32 reporter, mRNA; actives raise or lower the signal;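 further: background control marker of the multiplexed CIS panel rather than a real target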
Method in brief: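 HepG2 cells transiently transfected with multiplexed cis-regulated reporter units, dosed 24 h. Reporter mRNA quantified by RT-PCR, 6-FAM labelling, HpaI digestion and capillary electrophoresis; bidirectional fit vs DMSO.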

[5] = ATG_M_06_CIS: Attagene CIS-FACTORIAL HepG2 Assay for M06 Transcription Factor (Internal Marker) (AID 2282950); settings: HepG2 Attagene CIS-FACTORIAL M06 internal marker reporter; actives raise or lower the signal
Method in brief: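 HepG2 cells transiently transfected with cis-regulated multiple reporter transcription units were exposed to chemical for 24 h; reporter mRNA was quantified by RT-PCR, 6-FAM primer labelling, HpaI digestion and capillary electrophoresis, fitted bidirectionally against DMSO.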

[6] = molecular target: Hepatocyte nuclear factor 6 (Homo sapiens) (UniProt Q9UBC0); experiment: ATG_HNF6_CIS: Attagene CIS-FACTORIAL HepG2 Assay for human Hepatocyte Nuclear Factor 6 (HNF6) (AID 2282952); settings: HepG2 Attagene cis-factorial HNF6 reporter transcription; actives raise or lower the signal
Method in brief: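 Transiently transfected HepG2 cells expressing cis-regulated reporter transcription units were exposed to chemical for 24 h in a 24-well format. Reporter transcript abundance was determined by fluorescence capillary electrophoresis.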

[7] = molecular target: Heat shock factor protein 1 (Homo sapiens) (UniProt Q00613); experiment: ATG_HSE_CIS: Attagene CIS-FACTORIAL HepG2 Assay for human Heat Shock Transcription Factor 1 (HSE) (AID 2282953); settings: HepG2 HSE cis-reporter, Attagene RNA transcription; actives raise or lower the signal
Method in brief: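 HepG2 cells transiently transfected with multiple reporter transcription units under cis-regulatory promoter control, measuring endogenous transcription factor activity. After 24 h chemical exposure, reporter mRNA quantified by RT-PCR, fluorescent labelling, HpaI digestion and capillary electrophoresis; bidirectional fit versus DMSO.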

[8] = ATG_MRE_CIS: Attagene CIS-FACTORIAL HepG2 Assay for human Metal Responsive Element (MRE) (AID 2282954); settings: HepG2 MRE cis-reporter transcription, Attagene multiplex; actives raise or lower the signal
Method in brief: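 Transient MRTU transfection of HepG2 (FuGene 6); 24 h dosing; total RNA → oligo(dT) RT, PCR, 6-FAM primer extension, HpaI cut, CE. Bidirectional fit vs DMSO.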

[9] = ATG_PBREM_CIS: Attagene CIS-FACTORIAL HepG2 Assay for human Phenobarbital-responsive Enhancer Module (PBREM) (AID 2282955); settings: HepG2 PBREM cis-reporter, Attagene multiplexed transcription; actives raise or lower the signal
Method in brief: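 After a 24 h incubation with test chemical, transfected HepG2 cells yield total RNA; reporter-specific RT-PCR products are fluorescently labelled, HpaI-digested and resolved by capillary electrophoresis against ROX size standards.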

[10] = molecular target: Paired box protein Pax-6 (Homo sapiens) (UniProt P26367); experiment: ATG_Pax6_CIS: Attagene CIS-FACTORIAL HepG2 Assay for human Paired Box 6 (PAX6) (AID 2282956); settings: HepG2 CIS-FACTORIAL PAX6 reporter transcription, RNA readout; actives raise or lower the signal
Method in brief: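 Transient MRTU transfection of HepG2 → compound exposure 24 h → TriZol RNA, oligo(dT) RT → PCR, 6-FAM primer extension, HpaI cut → capillary electrophoresis; activity fitted both directions against DMSO.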

[11] = ATG_PXRE_CIS: Attagene CIS-FACTORIAL HepG2 Assay for human Pregnane X Receptor Element (PXRE) (AID 2282957); settings: HepG2 Attagene CIS-FACTORIAL PXRE reporter, mRNA; actives raise or lower the signal
Method in brief: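 Cis-element reporter mRNA in human hepatoma HepG2 cells is measured 24 h post-dosing by RT-PCR, primer-extension labeling and capillary electrophoresis; gain or loss of signal is fitted relative to DMSO.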

[12] = ATG_RORE_CIS: Attagene CIS-FACTORIAL HepG2 Assay for human RAR-related Orphan Receptor Element (RORE) (AID 2282959); settings: HepG2 Attagene cis-factorial RORE reporter, mRNA; actives raise or lower the signal
Method in brief: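 Fluorescence intensity of reporter-specific cDNA fragments, separated by capillary electrophoresis, gives the signal. Source: HepG2 liver cells transiently transfected with cis-element reporters and exposed 24 h; DMSO-normalized bidirectional fit.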

[13] = ATG_Sox_CIS: Attagene CIS-FACTORIAL HepG2 Assay for human SRY-box transcription factor (SOX) (AID 2282960); settings: HepG2 Attagene cis-factorial SOX reporter, mRNA; actives raise or lower the signal
Method in brief: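 After 24 h of chemical treatment, transfected HepG2 reporter cells are lysed for total RNA. Transcript levels come from RT-PCR with labelled primer extension and capillary electrophoresis, analysed bidirectionally versus DMSO.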

[14] = ATG_SREBP_CIS: Attagene CIS-FACTORIAL HepG2 Assay for human Sterol Regulatory Element Binding (SREBP) (AID 2282962); settings: HepG2 Attagene cis-factorial SREBP reporter, mRNA; actives raise or lower the signal
Method in brief: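 Transfected HepG2 (cis-regulated reporter library, endogenous TFs) → compound 24 h → total RNA → oligo(dT) RT → reporter-specific PCR → FAM primer extension, HpaI cut → CE fluorescence. Fit bidirectional vs DMSO.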

[15] = molecular target: Signal transducer and activator of transcription 3 (Homo sapiens) (UniProt P40763); experiment: ATG_STAT3_CIS: Attagene CIS-FACTORIAL HepG2 Assay for human Signal Transducer and Activator of Transcription 3 (STAT3) (AID 2282963); settings: HepG2, Attagene cis-factorial STAT3 reporter transcription; actives raise or lower the signal
Method in brief: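 Endogenous STAT3-responsive cis-element activity was read in transiently transfected HepG2 cells after 24 h treatment. Reporter transcripts were quantified via RT-PCR and capillary electrophoresis, with DMSO as negative control and bidirectional curve fitting.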

[16] = ATG_TA_CIS: Attagene CIS-FACTORIAL HepG2 Assay for human TA Basal Promoter (AID 2282964); settings: HepG2 Attagene CIS-factorial TA basal promoter reporter; actives raise or lower the signal
Method in brief: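 HepG2 cells transiently transfected with multiplexed cis-promoter reporter units, dosed 24 h. Reporter mRNA measured by RT-PCR, 6-FAM labelling, HpaI digestion and capillary electrophoresis; bidirectional fit versus DMSO baseline, serving as background control.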

[17] = ATG_PPRE_CIS: Attagene CIS-FACTORIAL HepG2 Assay for human Peroxisome Proliferator-activated Response Element (PPRE) (AID 2282958); settings: HepG2 PPRE cis-element reporter, Attagene transcription factor profiling; actives raise or lower the signal
Method in brief: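 Multiplexed reporter transcription units under cis-regulatory promoters were transfected into HepG2 cells to capture endogenous factor activity. A 24 h incubation preceded RNA isolation and fluorescent RT-PCR fragment analysis.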

[18] = molecular target: Hypoxia-inducible factor 1-alpha (Homo sapiens) (UniProt Q16665); experiment: ATG_HIF1a_CIS: Attagene CIS-FACTORIAL HepG2 Assay for human Hypoxia Inducible Factor 1 (HIF1A) (AID 2282951); settings: HepG2 Attagene cis-factorial HIF1a reporter transcription; actives raise or lower the signal
Method in brief: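 In this multiplexed cell assay, HepG2 cells bearing transfected cis reporters are dosed for 24 h and reporter mRNA is read by RT-PCR plus capillary electrophoresis; signal increases and decreases are both scored against DMSO.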

[19] = molecular target: Transcription factor Sp1 (Homo sapiens) (UniProt P08047); experiment: ATG_Sp1_CIS: Attagene CIS-FACTORIAL HepG2 Assay for human Specificity Protein 1 (Sp1) (AID 2282961); settings: HepG2 Sp1 cis-reporter transcription, actives raise or lower the signal
Method in brief: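 Sp1-driven reporter mRNA, read as capillary electrophoresis fluorescence after RT-PCR, in transiently transfected HepG2 cells dosed for 24 h; signal change in either direction relative to DMSO.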

Measured: AC50

Chain of Hypoxia-inducible factor 1-alpha (Homo sapiens) (Q16665 whole entry, looked up): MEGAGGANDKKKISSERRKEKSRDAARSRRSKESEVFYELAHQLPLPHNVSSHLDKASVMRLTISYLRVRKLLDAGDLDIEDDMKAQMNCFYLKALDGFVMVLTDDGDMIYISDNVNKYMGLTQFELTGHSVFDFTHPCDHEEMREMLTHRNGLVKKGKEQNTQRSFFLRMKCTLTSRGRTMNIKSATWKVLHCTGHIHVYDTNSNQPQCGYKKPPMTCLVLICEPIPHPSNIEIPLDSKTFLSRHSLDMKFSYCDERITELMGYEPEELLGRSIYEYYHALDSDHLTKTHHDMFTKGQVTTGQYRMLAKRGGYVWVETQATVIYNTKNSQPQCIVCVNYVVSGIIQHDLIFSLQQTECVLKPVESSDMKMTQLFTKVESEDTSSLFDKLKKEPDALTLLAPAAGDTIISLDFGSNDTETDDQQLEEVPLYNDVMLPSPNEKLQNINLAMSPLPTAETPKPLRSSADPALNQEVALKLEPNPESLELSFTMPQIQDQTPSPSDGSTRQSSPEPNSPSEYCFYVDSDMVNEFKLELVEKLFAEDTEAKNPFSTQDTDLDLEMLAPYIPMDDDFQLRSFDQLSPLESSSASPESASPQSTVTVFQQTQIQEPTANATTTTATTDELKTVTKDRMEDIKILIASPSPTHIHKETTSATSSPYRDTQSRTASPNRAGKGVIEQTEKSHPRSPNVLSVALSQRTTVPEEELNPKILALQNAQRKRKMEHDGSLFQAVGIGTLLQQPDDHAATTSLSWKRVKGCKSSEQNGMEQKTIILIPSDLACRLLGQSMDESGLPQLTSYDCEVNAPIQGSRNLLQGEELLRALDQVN
Chain of Hepatocyte nuclear factor 6 (Homo sapiens) (Q9UBC0 whole entry, looked up): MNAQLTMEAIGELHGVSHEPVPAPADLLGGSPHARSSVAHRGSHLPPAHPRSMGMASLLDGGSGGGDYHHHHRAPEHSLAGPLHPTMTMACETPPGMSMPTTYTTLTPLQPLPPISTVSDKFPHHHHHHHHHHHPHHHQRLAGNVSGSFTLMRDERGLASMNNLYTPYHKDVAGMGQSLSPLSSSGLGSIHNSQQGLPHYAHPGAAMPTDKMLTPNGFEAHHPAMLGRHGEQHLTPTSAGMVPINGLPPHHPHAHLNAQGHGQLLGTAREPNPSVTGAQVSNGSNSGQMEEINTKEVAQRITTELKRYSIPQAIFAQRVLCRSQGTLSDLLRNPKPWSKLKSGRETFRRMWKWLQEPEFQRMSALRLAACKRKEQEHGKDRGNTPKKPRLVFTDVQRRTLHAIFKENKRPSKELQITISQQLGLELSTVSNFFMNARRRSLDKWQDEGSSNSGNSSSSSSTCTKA
Chain of Paired box protein Pax-6 (Homo sapiens) (P26367 whole entry, looked up): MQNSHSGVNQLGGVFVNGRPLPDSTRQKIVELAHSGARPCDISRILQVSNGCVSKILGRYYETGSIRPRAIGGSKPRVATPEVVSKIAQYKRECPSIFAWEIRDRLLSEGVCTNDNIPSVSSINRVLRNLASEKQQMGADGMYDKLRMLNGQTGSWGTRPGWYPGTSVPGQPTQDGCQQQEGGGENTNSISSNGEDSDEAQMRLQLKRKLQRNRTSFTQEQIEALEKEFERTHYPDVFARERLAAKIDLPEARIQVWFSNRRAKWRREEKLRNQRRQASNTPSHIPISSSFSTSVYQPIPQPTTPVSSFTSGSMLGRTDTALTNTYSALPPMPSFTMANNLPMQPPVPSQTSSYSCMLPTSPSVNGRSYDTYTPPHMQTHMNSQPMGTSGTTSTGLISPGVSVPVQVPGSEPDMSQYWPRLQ
Chain of Heat shock factor protein 1 (Homo sapiens) (Q00613 whole entry, looked up): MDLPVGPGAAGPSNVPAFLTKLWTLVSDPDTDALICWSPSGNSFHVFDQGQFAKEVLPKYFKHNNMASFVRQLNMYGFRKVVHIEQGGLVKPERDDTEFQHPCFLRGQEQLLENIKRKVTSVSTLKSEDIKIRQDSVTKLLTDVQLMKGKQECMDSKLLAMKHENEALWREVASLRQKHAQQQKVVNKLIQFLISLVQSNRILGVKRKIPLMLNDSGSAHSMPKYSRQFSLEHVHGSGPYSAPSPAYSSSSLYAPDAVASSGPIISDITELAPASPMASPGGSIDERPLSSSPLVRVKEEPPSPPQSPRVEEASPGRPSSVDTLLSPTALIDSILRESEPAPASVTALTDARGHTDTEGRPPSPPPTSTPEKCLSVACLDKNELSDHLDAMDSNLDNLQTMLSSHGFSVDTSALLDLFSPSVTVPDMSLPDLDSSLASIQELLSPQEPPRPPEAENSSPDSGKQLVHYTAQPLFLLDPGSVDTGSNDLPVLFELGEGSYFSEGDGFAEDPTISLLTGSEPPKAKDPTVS
Chain of Signal transducer and activator of transcription 3 (Homo sapiens) (P40763 whole entry, looked up): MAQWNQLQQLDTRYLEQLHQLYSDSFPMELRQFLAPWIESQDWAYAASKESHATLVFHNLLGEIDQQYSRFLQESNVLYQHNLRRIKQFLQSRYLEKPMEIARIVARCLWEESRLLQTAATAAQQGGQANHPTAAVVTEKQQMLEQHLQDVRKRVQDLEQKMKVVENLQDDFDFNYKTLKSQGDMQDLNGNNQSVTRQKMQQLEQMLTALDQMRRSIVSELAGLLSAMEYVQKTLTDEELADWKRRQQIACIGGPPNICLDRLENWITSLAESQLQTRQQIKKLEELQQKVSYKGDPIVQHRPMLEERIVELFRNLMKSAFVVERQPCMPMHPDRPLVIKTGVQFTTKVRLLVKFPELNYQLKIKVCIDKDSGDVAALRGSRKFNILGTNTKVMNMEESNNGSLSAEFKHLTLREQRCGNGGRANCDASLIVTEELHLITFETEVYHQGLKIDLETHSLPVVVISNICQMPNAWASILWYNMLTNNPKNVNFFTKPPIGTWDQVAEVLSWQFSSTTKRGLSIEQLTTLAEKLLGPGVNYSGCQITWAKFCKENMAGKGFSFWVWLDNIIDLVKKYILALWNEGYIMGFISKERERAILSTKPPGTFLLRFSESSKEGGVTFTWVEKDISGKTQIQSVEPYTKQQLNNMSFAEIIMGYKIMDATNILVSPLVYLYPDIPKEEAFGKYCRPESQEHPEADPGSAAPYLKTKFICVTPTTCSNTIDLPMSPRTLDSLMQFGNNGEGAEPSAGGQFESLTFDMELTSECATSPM
Chain of Transcription factor Sp1 (Homo sapiens) (P08047 whole entry, looked up): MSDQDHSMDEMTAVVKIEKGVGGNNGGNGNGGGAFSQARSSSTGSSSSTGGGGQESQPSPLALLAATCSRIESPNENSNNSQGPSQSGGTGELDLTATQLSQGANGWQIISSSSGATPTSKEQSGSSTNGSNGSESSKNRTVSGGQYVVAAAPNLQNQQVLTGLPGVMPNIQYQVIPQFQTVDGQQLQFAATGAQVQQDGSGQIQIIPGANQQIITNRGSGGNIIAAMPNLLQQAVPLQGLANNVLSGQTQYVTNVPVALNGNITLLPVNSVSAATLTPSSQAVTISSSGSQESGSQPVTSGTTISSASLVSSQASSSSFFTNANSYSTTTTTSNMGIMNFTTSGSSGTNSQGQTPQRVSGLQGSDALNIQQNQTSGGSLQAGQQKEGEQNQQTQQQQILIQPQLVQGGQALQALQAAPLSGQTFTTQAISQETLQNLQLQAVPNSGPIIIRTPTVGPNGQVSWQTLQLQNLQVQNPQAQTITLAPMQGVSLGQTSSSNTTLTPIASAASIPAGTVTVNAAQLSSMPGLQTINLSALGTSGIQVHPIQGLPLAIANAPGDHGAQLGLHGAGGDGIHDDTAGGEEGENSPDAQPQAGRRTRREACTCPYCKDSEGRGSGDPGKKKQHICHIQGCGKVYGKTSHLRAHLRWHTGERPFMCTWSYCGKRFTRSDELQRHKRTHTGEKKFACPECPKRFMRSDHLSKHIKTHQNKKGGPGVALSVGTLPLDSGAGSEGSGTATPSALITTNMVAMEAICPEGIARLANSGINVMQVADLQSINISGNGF

CCCCOC(=O)CCCCCCCCC(=O)OCCCC
not listed: [17] | [18] | [19]
inactive: all other assays above

CCCCCCCC=O
active: [15] 37.7 µM
not listed: [2] | [9] | [17] | [18] | [19]
inactive: all other assays above

Cc1cccc([N+](=O)[O-])c1C
active: [11] 27.1 µM
not listed: [2] | [12] | [18] | [19]
inactive: all other assays above

OC[C@@H](O)[C@@H](O)[C@H](O)[C@H](O)CO
not listed: [2] | [9] | [17]
inactive: all other assays above

CCCCCC(=O)O
active: [11] 53 µM
not listed: [2] | [9] | [18]
inactive: all other assays above

Cc1ccc2ncccc2c1
not listed: [18] | [19]
inactive: all other assays above

CCCc1cc(=O)[nH]c(=S)[nH]1
active: [11] 65.4 µM
not listed: [2] | [18] | [19]
inactive: all other assays above

CCCCCCCCCCCCCCCC
active: [11] 26.1 µM
not listed: [9] | [12] | [18]
inactive: all other assays above

CCCCCCOCCO
not listed: [12] | [18]
inactive: all other assays above

CC(=O)Oc1ccccc1C(=O)O
active: [11] 26.9 µM
not listed: [7] | [9] | [17] | [18] | [19]
inactive: all other assays above

CCCCC(CC)COC(=O)CC(C(=O)OCC(CC)CCCC)S(=O)(=O)O (stereo not given)
active: [11] 1.1 µM | [14] 14.2 µM
not listed: [18] | [19]
inactive: all other assays above

O=c1c(O)c(-c2ccc(O)c(O)c2)oc2cc(O)cc(O)c12
active: [11] 76.2 µM
not listed: [2] | [7] | [17] | [18]
inactive: all other assays above

CCCCCCCCCCCCCCCCCC(=O)O
not listed: [2] | [9] | [17]
inactive: all other assays above

Cc1cccc(C)c1O
not listed: [2] | [18] | [19]
inactive: all other assays above

C=CCc1ccc(O)c(OC)c1
not listed: [2] | [19]
inactive: all other assays above

NCC1(Cc2noc(=O)[nH]2)CCCCC1
not listed: [2] | [19]
inactive: all other assays above
